Laboratory results published in ChEMBL document CHEMBL4513146, “CO-ADD screening of Karazin Kharkiv National University (Ukraine) compounds”.
Measured potencies and affinities stand elsewhere.

Test system: Klebsiella pneumoniae
Settings: Concentration 32 ug.mL-1;; ASSAY_TEST Inhibition of Bacterial Growth; detection method Absorption (OD600); MEDIA CAMHB; plate type 384well; NBS; CORNING #3640; time 18 hr

Row | SMILES | Inhibition [%]
1 | COC(=O)c1ccc(CN(c2ccc(F)cc2)S(=O)(=O)c2cccn3c(C)nnc23)o1 | 11.43
2 | Cc1ccccc1Oc1nccn2c(=O)n(CC(=O)Nc3ccc(C(C)C)cc3)nc12 | 6.08
3 | CC(C)c1nnc2c(SCC(=O)Nc3ccc(Cl)cc3C(F)(F)F)nc3ccccc3n12 | 1.04
4 | C=Cc1ccc(CN(c2cccc(Cl)c2)S(=O)(=O)c2cccn3c(C)nnc23)cc1 | 6.94
5 | COc1ccc2[nH]cc(C(=O)CSc3nnc4c(=O)n(-c5cccc(Cl)c5C)ccn34)c2c1 | 5.78
6 | CC(C)CCn1c(=O)c2ccccc2n2c(=O)n(CC#N)nc12 | 17.73
7 | Cc1ccccc1Nc1cc(C)n2c(=O)n(CCOc3ccc(F)cc3)nc2n1 | 9.7
8 | Cc1cc2nn(CC(=O)NC3CCCCC3)c(=O)n2c(Nc2ccc(F)c(C)c2)n1 | 19.39
9 | Cc1cc(Nc2ccc(F)cc2)nc2nn(CCc3ccccc3)c(=O)n12 | 16.97
10 | CCOc1ccc(-n2ccn3c(SCC(=O)c4ccc(F)cc4)nnc3c2=O)cc1 | 1.88
11 | CCOC(=O)c1ccccc1NC(=O)Cn1nc2c(Sc3ccccc3)nccn2c1=O | 9.77
12 | O=c1n(Cc2cccc(C(F)(F)F)c2)nc2c(S(=O)(=O)N3CCCCC3)cccn12 | 6.48
13 | COc1ccc(-c2cc3c4nn(CC(=O)Nc5cccc(OC)c5)c(=O)n4ccn3n2)cc1 | 10.26
14 | CC(=O)c1ccc(NC(=O)Cn2nc3ccc(-c4ccc(C)cc4)nn3c2=O)cc1 | 11.92
